The campaign covered roughly 190,000 compounds. About 1,600 (0.84%) were called active. The list comes from a sample in which actives are over-represented; it also holds similar structures and randomly drawn compounds. Values without a mark were called inactive.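 Rule for the calls: active = inhibition above a set limit, derived from the sample mean plus 3 SD (cut at about 45% in these data); inconclusive = one replicate passes the limit while the other fails; inactive = the rest.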

This experiment can be described thus: APP 5'UTR translational reporter suppression – APP 5'UTR luciferase, SH-SY5Y cells, primary screen (AID 1285). As to conditions: SH-SY5Y APP 5'UTR-luciferase reporter, luminescence; at 2 µM; hits give high values. For orientation: Reporter assays use an easily measured gene product as a stand-in for the process of interest.
For orientation: inhibition means the change of the read-out against control, counted positive when it falls. As to `CCN(Cc1ccccc1)S(=O)(=O)c1cc(C(=O)O)ccc1OC`, the inhibition is -51.9%.
With `Cc1ccccc1C1CC(c2cccs2)=NN1S(C)(=O)=O` (configuration not stated) the figure was 17.8%; with `Cc1cc(C(=O)OCC(=O)NCc2ccco2)c(C)n1-c1ccccc1`, 60.8% (active).
Take `Cc1ccnc(NS(=O)(=O)c2ccc(NC(=O)c3ccc(S(=O)(=O)N4CCOCC4)cc3)cc2)n1`: the inhibition was 5.8%.
Consider `CCCCC(C(=O)OCC(=O)c1ccc(OC)cc1)N1C(=O)c2ccccc2C1=O` (configuration not stated), for which the inhibition is 7.1%.
As to `COC(=O)CNC(=O)c1ccccc1F`, the inhibition was -10.5%.
With `COc1ccc(C(=O)C[n+]2ccc(N)c(C)c2C)cc1` the figure was 6.8%; with `COc1cccc2c(N/N=C/c3ccco3)cc(C)nc12`, -4.8%.
With `O=C(O)COc1ccc(-c2nccc(-c3cccs3)n2)cc1` the figure was 69% (active).
For `CCCCCCCCCCOC(=O)C[N+](C)(C)CC1CCCCC1O` (configuration not stated) the value was -4.7%; for `CCOc1ccc(NC(=O)COc2ccc(C(=O)NC3CCCc4ccccc43)cc2OC)cc1` (configuration not stated), -14.3%; for `CC1=NN(C(=O)CCc2ccccc2O)C(O)(C(F)(F)F)C1` (configuration not stated), 8.6%.
With `C/C(CCc1ccccc1)=N\NC(=O)c1ccc(CN2CCOCC2)cc1`, the inhibition was -5.3%.
For `O=C(Nc1ccccc1Cl)c1ccc2nsnc2c1` the value was -80.7%.
For the molecule `CSc1nc(N(C)NC(=O)c2cccc(C)c2)c2ccccc2n1`, the inhibition is 96.7% (active).
With `O=c1[nH]n(-c2cccc(Cl)c2)c2ncccc12` the figure was -4.8%; with `CC(=O)N1CC(C)c2scc(C)[n+]2-c2ccccc21` (configuration not stated), -17.2%.
For `Cc1ccc(OCC(=O)N/N=C/c2ccncc2)cc1` the value was 0.8%; for `Nc1nonc1-n1nnc(C(=O)N/N=C/c2cc(Br)ccc2O)c1CSC1=NCCS1`, 54.3% (active).
With `CC1(C)CC(=O)C(N=Nc2ccc(S(=O)(=O)N3CCCCCC3)cc2)=C(O)C1` the figure was 9.4%.
With `CC(C)N(C(=O)CSc1nc(COc2ccccc2)nc2ccccc12)C(C)C`, the inhibition is 48.3% (active).
Consider `CCOC(=O)c1ccc(N2C(=O)CC(N3CCN(C(=O)c4ccccc4)CC3)C2=O)cc1` (configuration not stated), for which the inhibition was -5.3%.
With `O=C(CCC(=O)c1cccs1)NC1CCCCCC1` the figure was -18.6%.
With `COc1ccc(C(=O)Nc2ccccc2C(=O)N/N=C/c2ccccc2OC)cc1` the figure was -8.9%; with `O=C(COc1cc(Cl)c(Cl)cc1Cl)NC(=O)NC1CCCC1`, 45.2% (active).
With `COc1ccccc1OCCOc1ccc(/C=N/n2cnnc2)cc1` the figure was 8.5%; with `O=C(CSc1nnc(-c2cccnc2)n1CCc1ccccc1)NCc1ccccc1`, 4.7%; with `COCc1c(C(=O)N/N=C/C2CC=CCC2)nnn1-c1nonc1N` (configuration not stated), 6.9%.
As to `C/C(=N\N)c1c(-c2ccccc2)c2cc(Br)ccc2[nH]c1=O`, the inhibition was -3.6%.
With `COc1ccc(CC(=O)N/N=C(\C)c2ccccn2)cc1` the figure was 23.4%.
With `CCN(CC)CCCNC(=O)Cn1cnc2sc(C)c(S(=O)(=O)N3CCN(c4ncccn4)CC3)c2c1=O`, the inhibition is -10.4%.
With `COC(=O)c1cc2c(ccn2C)n1C` the figure was -10.6%; with `C/C(=N\NC(=O)c1cccnc1)c1ccc(-n2ccnc2)cc1`, -7.3%; with `C=CCn1c(SCC(=O)NCc2ccccc2)nnc1-c1cc(Br)ccc1O`, 55.6% (active).
In the case of `O=C(NNC(=S)Nc1ccccc1)c1cccc(S(=O)(=O)N2CCOCC2)c1`, the inhibition was -32.5%.
With `COc1ccc(N2CCN(C(=O)c3ccc4c(Cl)c5c(nc4c3)CCCC5)CC2)cc1` the figure was -5.5%; with `CCN(CC)c1ccc(NC(=O)c2ccc(Cl)nc2)cc1`, 66.1% (active).
Take `N#CC1=C(N)Oc2c(sc3ccccc23)C1c1ccco1` (configuration not stated): the inhibition is 56.2% (active).
With `CCOC(=O)N1CCN(C(=O)CSc2ccc(Cl)cc2)CC1` the figure was 5%; with `Cc1cnc(NC(=O)CSc2nnc(-c3ccc(Cl)cc3Cl)n2N)s1`, -0.1%; with `CCn1c(Cc2ccccc2)nnc1SCC(=O)Nc1ccccc1`, -1.3%.
With `COC(=O)c1c(C)oc2ccc(N(C(=O)Oc3ccccc3)S(=O)(=O)c3ccccc3)cc12` the figure was 0.2%.
For `COc1ccc(NC(=S)Nc2ccccc2Cl)cn1` the value was -6.6%.
Turning to `CCOC(=O)c1cnc(-n2nc(C)cc2C)nc1NNc1cc(C)nc(-c2ccccc2)n1`, the inhibition was 72.1% (active).
For `CCC(C)(C)NC(=O)C1c2ccccc2Oc2ccccc21` the value was -10.4%; for `CNC(=S)NNC(=O)c1cccn(Cc2ccccc2)c1=O`, 4.8%.
For `CCN(CC)C(=O)CS(=O)CC(=O)Nc1cc(OCCOC)c(Cl)cc1Cl` (configuration not stated) the value was -14%.

The values above are taken from PubChem BioAssay AID1285 (Columbia University Molecular Screening Center, 2008).
